The values that follow are results of earlier work, collected in PubChem BioAssay AID977611.

Broadly, the Kd is the concentration at which binding is half-saturated.

This data set is described as follows: PubChem AID 977611. The settings on record: PDB protein-ligand complexes, literature Kd.

The campaign covered roughly 3,900 compounds. About 3,900 (100%) were called active. Cut-off not given; nearly all actives show Kd up to about 4200 µM. So high a share suggests a set chosen from earlier hits. This is one part of the list. Numbered stars: 1 amine (or outer) side, 2 acyl side, 3 side chain; on linkers, the order of the positions; unused ones are H or OH. *1 amine or outer side, *2 acyl side, *3 side chain or, on linkers, in order; H or OH if unused. Where a SMILES comes first, the peptide text is derived from it. Square brackets hold non-standard residues; d marks the D form. Peptide text beside a SMILES is read from it. [ ]: non-standard residue; d: D form. X1 = O=C([C@H](Cc1ccc(O[P+](O)(O)O)cc1)N[*:1])[*:2]; Lys(Me3) = C[N+](C)(C)CCCC[C@H](N)C(=O)O; Orn(CH(NH2)2) = NC(N)NCCC[C@H](N)C(=O)O; X2 = CNC(N)NCCC[C@H](N[*:1])C(=O)[*:2]; ΔPro = O=C(O)[C@@H]1C=CCN1

On to `CO[C@@H]1O[C@@H](C(=O)O)[C@@H](O[C@H]2O[C@H](COS(O)(O)O)[C@@H](O)[C@H](O)[C@H]2NS(O)(O)O)[C@H](O)[C@H]1OS(O)(O)O`, for which the Kd (protein: Fibroblast growth factor 2 FGF2, PDB entry 4oef) was 17.5 µM (active).

On to `O=C(O)[C@@H]1O[C@@H](O)[C@H](OS(O)(O)O)[C@@H](O)[C@@H]1O[C@H]1O[C@H](COS(O)(O)O)[C@@H](O[C@@H]2O[C@@H](C(=O)O)[C@@H](O[C@H]3O[C@H](COS(O)(O)O)[C@@H](O[C@@H]4O[C@@H](C(=O)O)[C@@H](O[C@H]5O[C@H](COS(O)(O)O)[C@@H](O)[C@H](O)[C@H]5NS(O)(O)O)[C@H](O)[C@H]4OS(O)(O)O)[C@H](O)[C@H]3NS(O)(O)O)[C@H](O)[C@H]2OS(O)(O)O)[C@H](O)[C@H]1NS(O)(O)O`, for which the equilibrium dissociation constant (Kd) (protein: SONIC HEDGEHOG PROTEIN, PDB entry 4c4n) was 0.8 µM (active).

On to `CO[C@@H]1O[C@@H](C(=O)O)[C@@H](O[C@H]2O[C@H](COS(O)(O)O)[C@@H](O)[C@H](OS(O)(O)O)[C@H]2NS(O)(O)O)[C@H](O)[C@H]1OS(O)(O)O`, for which, where the note is “protein: Fibroblast growth factor 2 FGF2, PDB entry 4oeg”, the Kd was 9.01 µM (active).

As for `O=C(O)[C@H]1CCCN1C(=O)CCCCC(=O)N1CCC[C@@H]1C(=O)O`, the Kd (protein: Serum Amyloid P Component, PDB entry 4avt) was 0.0088 µM (active).

Consider `CC(C)[C@@H]1NC(=O)[C@@H](NC(=O)[C@H](Cc2ccc(O)cc2)NC(=O)[C@@H]2CCCN2C(=O)[C@H](C)N)CSSC[C@@H](C(N)=O)NC(=O)[C@H](CO)NC(=O)[C@H](Cc2c[nH]c3ccccc23)NC(=O)[C@H](CO)NC(=O)CCNC(=O)[C@H](CCCN=C(N)N)NC(=O)[C@H](Cc2ccc(O)cc2)NC1=O`, for which the Kd (protein: Ephrin type-A receptor 4 EphA4 LBD, PDB entry 4w4z) was 0.03 µM (active).

Regarding `CC(C)[C@@H]1NC(=O)[C@@H](NC(=O)[C@H](Cc2ccc(O)cc2)NC(=O)[C@@H]2CCCN2C(=O)[C@H](C)N)CSSC[C@@H](C(=O)O)NC(=O)[C@H](CO)NC(=O)[C@H](Cc2c[nH]c3ccccc23)NC(=O)[C@H](CO)NC(=O)CNC(=O)[C@H](CCCN=C(N)N)NC(=O)[C@H](Cc2ccc(O)cc2)NC1=O`, where the note is “protein: Ephrin type-A receptor 4 EphA4 LBD, PDB entry 4w50”, the Kd is 1.4 µM (active).

Turning to `C[C@H](NC(=O)[C@@H](NC(=O)[C@H](CCC(N)=O)NC(=O)[C@H](CCCCN)NC(=O)[C@@H](N)[C@@H](C)O)[C@@H](C)O)C(=O)N[C@@H](CCCNC(N)N)C(=O)N[C@@H](CCCC[N+](C)(C)C)C(=O)N[C@@H](CO)C(=O)O` (H-TKQTA[Orn(CH(NH2)2)][Lys(Me3)]S-OH), the Kd (protein: SHH1 SAWADEE, PDB entry 4iur) was 2.63 µM (active).

Take `CC(C)C[C@H](N)C(=O)N[C@@H](C)C(=O)N[C@H](C(=O)N[C@@H](CCCCN)C(=O)N[C@@H](C)C(=O)N[C@@H](C)C(=O)N[C@@H](CCCNC(N)N)C(=O)N[C@@H](CCCC[N+](C)(C)C)C(=O)N[C@@H](CO)C(=O)O)[C@@H](C)O` (H-LATKAA[Orn(CH(NH2)2)][Lys(Me3)]S-OH): where the note is “protein: Polycomb protein, PDB entry 1pdq”, the equilibrium dissociation constant (Kd) was 5 µM (active).

Turning to `CNC(N)NCCC[C@H](NC(=O)[C@H](C)N)C(=O)N[C@H](C(=O)N[C@@H](CCCC[N+](C)(C)C)C(=O)N[C@@H](CCC(N)=O)C(=O)N[C@H](C(=O)N[C@@H](C)C(=O)N[C@@H](CCCNC(N)N)C(=O)N[C@@H](CCCCN)C(=O)N[C@@H](C)C(=O)N[C@@H](C)C(=O)NCC(=O)O)[C@@H](C)O)[C@@H](C)O` (stereo not given in full) (H-A[X2]T[Lys(Me3)]QTA[Orn(CH(NH2)2)]KAAG-OH), the Kd (protein: RAG2-PHD, PDB entry 2v85) is 34.6 µM (active).

For the molecule `C[C@H](N)C(=O)N[C@@H](CCCNC(N)N)C(=O)N[C@H](C(=O)N[C@@H](CCCCN)C(=O)N[C@@H](CCC(N)=O)C(=O)N[C@H](C(=O)N[C@@H](C)C(=O)N[C@@H](CCCNC(N)N)C(=O)N[C@@H](CCCC[N+](C)(C)C)C(=O)N[C@@H](CO)C(=O)O)[C@@H](C)O)[C@@H](C)O`, under “protein: Histone-lysine N-methyltransferase NSD3, PDB entry 4gng”, the dissociation constant Kd is 290 µM (active).

Regarding `C[C@H](NC(=O)[C@@H](NC(=O)[C@H](CCC(N)=O)NC(=O)[C@@H](N)CCCCN)[C@@H](C)O)C(=O)N[C@@H](CCCNC(N)N)C(=O)N[C@@H](CCCC[N+](C)(C)C)C(=O)N[C@@H](CO)C(=O)O` (H-KQTA[Orn(CH(NH2)2)][Lys(Me3)]S-OH), the Kd (protein: Chromo domain-containing protein 1, Chp1, PDB entry 3g7l) was 0.19 µM (active).

As for `C[C@H](N)C(=O)N[C@@H](CCCNC(N)N)C(=O)N[C@H](C(=O)N[C@@H](CCCC[N+](C)(C)C)C(=O)N[C@@H](CCC(N)=O)C(=O)N[C@H](C(=O)N[C@@H](C)C(=O)N[C@@H](CCCNC(N)N)C(=O)N[C@@H](CCCCN)C(=O)N[C@@H](CO)C(=O)N[C@H](C=O)[C@@H](C)O)[C@@H](C)O)[C@@H](C)O`, for the setting “protein: Inhibitor of growth protein 4( ING4) PHD domain, PDB entry 2pnx”, the Kd is 7.9 µM (active).

Consider `N[C@@H]1[C@@H](O)[C@H](O[C@@H]2O[C@H](CO)[C@@H](O[C@@H]3O[C@H](CO)[C@@H](O[C@@H]4O[C@H](CO)[C@@H](O[C@@H]5O[C@H](CO)[C@@H](O)[C@H](O)[C@H]5N)[C@H](O)[C@H]4N)[C@H](O)[C@H]3N)[C@H](O)[C@H]2N)[C@@H](CO)O[C@H]1O`, for which, where the note is “protein: Ostrinia furnacalis Group I chitinase catalytic domain, PDB entry 3wqv”, the Kd is 6.2 µM (active).

Regarding `N[C@H]1[C@H](O[C@H]2[C@H](O)[C@@H](N)[C@H](O[C@H]3[C@H](O)[C@@H](N)[C@H](O[C@H]4[C@H](O)[C@@H](N)[C@H](O[C@H]5[C@H](O)[C@@H](N)C(=O)O[C@@H]5CO)O[C@@H]4CO)O[C@@H]3CO)O[C@@H]2CO)O[C@H](CO)[C@@H](O)[C@@H]1O`, the Kd (protein: Ostrinia furnacalis Group I chitinase catalytic domain, PDB entry 3wqw) is 5.9 µM (active).

Take H-AETFYVD-OH: under “protein: protease, tethered dimer, PDB entry 4ep2”, the Kd was 4.43 µM (active).

Take H-AQTFYVDG-OH: for the setting “protein: HIV-1 protease, PDB entry 2nxm”, the Kd was 6.4 µM (active).

Consider H-ATFYVA-OH, for which the Kd (protein: protease, tethered dimer, PDB entry 4eqj) is 2.52 µM (active).

For H-AEVFYVDGA-OH, where the note is “protein: HIV-1 protease, PDB entry 2nxl”, the Kd is 0.54 µM (active).

Regarding `CC[C@H](C)[C@H](NC(=O)[C@H](CCC(=O)O)NC(=O)[C@H](CCC(=O)O)NC(=O)[C@H](Cc1ccccc1)NC(=O)[C@H](CC(=O)O)NC(=O)CN)C(=O)N1CC=C[C@H]1C(=O)NCC(=O)N[C@@H](CCC(=O)O)C(=O)N[C@@H](Cc1ccc(O)cc1)C(=O)N[C@@H](C)C(=O)O` (H-GDFEEI[ΔPro]GEYA-OH), the dissociation constant Kd (protein: thrombin alpha, PDB entry 1a3e) is 0.0035 µM (active).

Consider `CC(C)[C@H](NC(=O)[C@H](Cc1ccc(O)cc1)NC(=O)[C@H](CC(N)=O)NC(=O)CN)C(=O)N[C@H](C(=O)N[C@H](C(=O)N[C@@H](Cc1ccc(O[P+](O)(O)O)cc1)C(=O)N[C@@H](C)C(=O)O)[C@@H](C)O)C(C)C` (H-GNYVVT[X1]A-OH), for which the dissociation constant Kd (protein: phosphotyrosine (pTyr) scaffold Fab, PDB entry 4jfx) was 0.36 µM (active).
